The values below come from ChEMBL document CHEMBL4513216, “Probing the Open Global Health Chemical Diversity Library for Multistage-Active Starting Points for Next-Generation Antimalarials” (ACS Infect Dis, 2020).

Structures are written as SMILES. About 2,700 (4%) of roughly 68,000 compounds showed an effect of 50% or more. Only a selection was taken, and strong results are over-represented in it overall.

This assay deals with Plasmodium berghei. As to the kind of experiment: Screen against P. berghei liver stage (PbLuc), transformed with Luciferase, at 2uM. In kind it is functional, HepG2. Conditions: tested at 2 uM.
Consider `Cc1noc(C)c1CNCC1COCc2c(-c3ccoc3)nnn2C1` (stereo not drawn), for which the INHIBITION is on record as 22.84%. The figure for `CCN(C(=O)CSc1ccc(C(F)(F)F)cn1)C1CC1` is -69.56%; for `CN(C)c1cc(C(=O)NCC2(c3cccc(F)c3)CCOCC2)ccn1` it is 15.38%. The result for `CC(C)N1CC[C@H]2[C@H](C[C@@H](Cn3cccn3)N2c2nccs2)C1` reads 34.42%; that for `O=C1COC2(CCN(Cc3cccs3)CC2)CN1c1ccsc1`, 55.7%. The result for `O=C(c1cscn1)N1CCCC2(CCN2Cc2cccc(F)c2)C1` (stereo not drawn) reads 37.33%; that for `COc1cccc(OCC2CCCN(C(=O)CCn3ccnc3)C2)c1` (stereo not drawn), 50.59%.

For `Cc1cnccc1N1CCCN(C(=O)CCc2n[nH]c(C)c2C)CC1`, the INHIBITION was found to be -40.52%. The result for `OC(CNCc1ccccc1C(F)(F)F)c1ccccc1` (stereo not drawn) reads -2.86%; that for `COc1nc2ccn(CCc3cnccn3)c(=O)c2cc1C#N`, -32.52%; that for `CO[C@@H]1CCN(Cc2nccs2)C[C@@H]1Cc1cccc(C)c1`, 10.17%. For `Cc1ccnc(NC(=O)c2c(C)oc(C)c2C)c1`, the INHIBITION was -18.78%.

On to `O=C(Nc1cccnc1)C1CCN(c2cc(-n3ccnc3)ncn2)CC1`, for which the INHIBITION turned out to be 3.38%. The figure for `COCCCNC(=O)c1cc(-c2cnc(N(C)C)nc2)cn1CC1CC1` is 58.6%; for `COCc1ncn2c1CN(C(=O)c1cccc3cccnc13)CC2` it is 29.3%. On to `O=C(c1ccoc1)N1CCOCC2(CCN(Cc3cccs3)C2)C1` (stereo not drawn), for which the INHIBITION was found to be 3.11%.

As to `CN(c1ccc(CNC(=O)c2c[nH]c(=O)c(Cl)c2)cc1)C1CCCCC1`, the INHIBITION is reported as -20.64%. Turning to `CC1(C)CC1(C(=O)N1CC(c2cccnc2)C1)c1ccccc1F` (stereo not drawn), the INHIBITION is given as 14.82%. The figure for `CCOC(=O)N1CCC(Oc2ccc(C(F)(F)F)cn2)CC1` is 30.98%. The figure for `CCn1ncc(C(=O)NCCc2nc(-c3ccncc3)n[nH]2)c1C` is 9.61%; for `Cc1ccoc1C1=NNC(=CN2CCCC(Cn3cncn3)C2)O1` (stereo not drawn) it is 3.9%.

`COc1ncnc(N(C)C)c1NC(=O)Cc1cc(F)ccc1F`: the INHIBITION was -73.79%. The result for `O=C(C1=CCCC1)N1C[C@H](OCc2cccnc2)[C@H]2OCCC[C@H]21` reads 31.46%; that for `Clc1ccc2oc(C3CCN(Cc4nc(C5CC5)no4)CC3)nc2c1`, 10.11%.

For `COCCNc1ncc(-c2cccc(OC)c2)c(-c2nccn2C)n1`, the INHIBITION is 54.87%. The result for `O=C(NC1CCC(O)CC1)c1ccc2nc(-c3ccccc3)cn2c1` (stereo not drawn) reads 2.17%. The figure for `CNC(=O)c1ccc(OC)c(NCc2ncc(-c3cccs3)o2)c1` is 2.67%. The figure for `Cc1cccc(C)c1OCCNC(=O)NC(C)c1nncn1C` (stereo not drawn) is 64.53%.
